ULK1 inh = blocks human autophagy kinase ULK1. O75385. AlphaScreen Atg13 phosphorylation by ULK1, luminescence. inhibition, % at 5.96 µM. 30,000 tested, 1.9% active. AID 1259251; in the data active = inhibition above about 43%;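 also: 0% = median of compound wells and 100% = no enzyme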
ASK1 inh = inhibitors of human ASK1 kinase; inhibition, % at 7.44 µM; AlphaScreen MKK6 phosphorylation by ASK1, luminescence; Q99683; 22,000 tested, 0.99% active; in the data active = inhibition above about 35%;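 also: 0% = median of compound wells and 100% = no enzyme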
Starred values were filed as active, the others as inactive; · = no result given. Sampled rows, rich in hits. Any-hit rate of the full collection: about 2.5%.

SMILES	ULK1 inh	ASK1 inh
Cn1c(=O)c2[nH]c(Cl)nc2n(C)c1=O	1.6	·
Cc1cnc(Nc2ccc3ncccc3c2)nc1Nc1ccc2c(c1)OCO2	-10.6	-29.3
NC(=O)c1ccc(-c2nc(NCc3ccccc3)c3ncn(C4CCCCC4)c3n2)cc1	-18.9	-0.7
NC(C(=O)N1CCC(c2nc(-c3ccncc3)no2)CC1)c1ccc(Br)cc1 (stereo not drawn)	1.4	8.8
CNC(=O)c1ccccc1Nc1cc(Nc2ccc(F)cc2OC)ncc1C(F)(F)F	87.1*	-1.4
Cc1cccn2c(=O)c3c(nc12)CCN(C(=O)C(C)(C)C)C3	-0.3	·
COc1cc(NC(=O)c2cnc(Nc3ccccc3)s2)cc(OC)c1OC	-24.0	-3.6
COc1ccc(CCNc2cc(Cl)nc(N)n2)cc1	6.8	5.2
CCCNc1nc(Nc2ccc(-n3ccnc3)cc2)nc2nc[nH]c12	41.1	-45.1
NC(=O)c1ccccc1Nc1nc(Nc2ccc(N3CCOCC3)c(F)c2F)ncc1Cl	38.8	-51.7
Cc1nc(Nc2cc(Nc3ccccc3S(=O)(=O)NC(C)C)c(C(F)(F)F)cn2)cc(-c2cncnc2)n1	45.0*	-1.4
CC(C)S(=O)(=O)Nc1ccc(-c2ccnc(Nc3ccc(S(N)(=O)=O)cc3)n2)cc1	50.3*	-8.6
Cc1ccc(-c2cnc(NCCCN3CCOCC3)nc2)cc1	-1.4	·
O=C1/C(=C/c2cccs2)CCC/C1=C\c1cccs1	81.7*	·
CNC(=O)c1ccccc1Nc1cc(Nc2cccc(C)n2)ncc1C(F)(F)F	89.5*	-0.9
CN(C)CCN(C)c1nc([C@H](N)Cc2cccc(F)c2)nc2ccc(-c3cn[nH]c3)cc12	11.8	4.2
CNC(=O)c1ccccc1Nc1cc(Nc2ccc(N3CCS(=O)(=O)CC3)cc2OC)ncc1C#N	80.6*	4.8
c1ccc(CN2CCC(Nc3nc(NCCN4CCOCC4)nc4c3ncn4-c3ccccc3)CC2)cc1	-3.0	7.9
COc1cc(Nc2nc(-c3ccc(C(=O)NC4CC4)cc3)nc3c2ncn3C2CCCCC2)cc(OC)c1OC	16.1	34.0
O=C(CC1CCCCC1)Nc1nnc2n1CCS2	0.6	·
NC(=O)c1ccc(-c2nc(NCc3nc4ccccc4[nH]3)c3ncn(-c4ccsc4)c3n2)cc1	-2.9	-26.7
O=C(O)Cc1ccc(Nc2nccc(-c3ccccc3)n2)cc1	2.8	16.3
Cc1nn(C)c(C)c1-c1cc(NCCO)ncn1	-1.4	7.0
Cc1cc(NCc2ccccc2)nc(Nc2ccc(N3CCOCC3)cc2)n1	10.9	24.4
NC(=O)c1ccccc1Nc1nc(Nc2ccc(N3CCCC3=O)cc2)ncc1Cl	92.0*	-99.5
SMILES	ULK1 inh	ASK1 inh
CCOc1cc(/C=N\NC(=O)c2n[nH]c3c2CCCC3)ccc1O	44.4*	·
CC(=O)Nc1ccc(Nc2nc(NCc3cccnc3)nc3c2ncn3-c2ccccc2)cc1	6.8	-14.2
Cc1ccc(-c2cccc3cnc(Nc4ccc(C(=O)N5CCOCC5)cc4)nc23)cn1	58.0*	-13.6
O=C(CCl)Nc1nc(-c2ccc(Br)cc2)cs1	44.6*	·
CC(C)n1cnc2c(N)nc(Nc3ccnn3C)nc21	10.9	-20.6
Cc1nc2ccc(-c3ccnc(Nc4cccc(C(=O)N5CCCC5)c4)n3)cc2c(=O)n1C	-10.1	2.5
NC(=O)Cc1cn(-c2ccc(N3CCN(c4ccccn4)CC3)nn2)c2ccccc12	14.2	-3.6
c1cn(-c2ccc(Nc3nc(NC4CC4)c4[nH]cnc4n3)cc2)cn1	57.5*	-69.4
CN(C)c1cccc(Nc2nc(NC3CCN(Cc4ccccc4)CC3)c3ncn(Cc4ccc(C(F)(F)F)cc4)c3n2)c1	44.3*	33.8
CS(=O)(=O)Nc1ccc(-c2ccnc(Nc3ccc(C(O)(C(F)(F)F)C(F)(F)F)cc3)n2)cc1	32.8	-28.8
Cc1ccc(-c2cccc3cnc(Nc4ccc(C(=O)N5CCCC5)cc4)nc23)cn1	63.2*	-14.1
Cc1nn(C)c(C)c1-c1nc2ccc(C(=O)Nc3ccc(Oc4ccccc4)cc3)cc2s1	20.5	-10.0
NC(=O)c1ccc2cnn(-c3ccc(C(=O)Nc4ccc(N5CCOCC5)cc4)cc3)c2c1	2.7	1.1
OCCNc1nc(Nc2ccncn2)nc2c1ncn2Cc1ccc(C(F)(F)F)cc1	-16.4	16.1
CC(=O)Nc1ccc(Nc2ccnc(-c3ccc(N4CCOCC4)nc3)n2)cc1	38.1	2.2
COc1ccc(C(=O)c2oc3ccc(NC(=O)c4ccc(OC)c(OC)c4)cc3c2C)cc1	2.8	·
FC(F)(F)c1ccc(Cn2cnc3c(NC4CCN(Cc5ccccc5)CC4)nc(Nc4ccccc4)nc32)cc1	-6.7	2.1
Cc1ccc(-c2cccc3cnc(Nc4ccc(C(=O)N5CCN(C)CC5)cc4)nc23)cn1	57.7*	-10.8
COc1ccc(-c2nc(Nc3ccc(NC(C)=O)cc3)c3ncn(C(C)C)c3n2)cn1	50.4*	10.4
c1cc(-n2cnc3c(Nc4ccc(N5CCOCC5)cc4)nc(Nc4ccc(N5CCOCC5)cc4)nc32)cs1	19.7	20.1
OC1CCC(Nc2nc(NCCOc3ccccc3)c3ncn(C4CCCCC4)c3n2)CC1 (stereo not drawn)	-8.0	-2.7
CN(C)S(=O)(=O)Nc1ccc(-c2ccnc(Nc3ccc(S(N)(=O)=O)cc3)n2)cc1	47.6*	3.2
COc1cc2nc(Cl)nc(Nc3ccccc3)c2cc1OC	-14.1	-0.2
Cn1ncnc1-c1ccc2cnc(Nc3ccc(-n4cnc(N5CCOCC5)n4)cc3)nc2c1	0.1	1.6
O=C1c2c(O)ccc(O)c2C(=O)c2c(NCCNCCO)ccc(NCCNCCO)c21	42.6*	·
SMILES	ULK1 inh	ASK1 inh
CC(C)N(CCNC(=O)c1ccc2nc(NCc3cccnc3)sc2c1)C(C)C	-3.0	-24.8
CNS(=O)(=O)c1ccccc1Nc1cc(Nc2ccc3c(c2)CCC(=O)N3)ncc1C(F)(F)F	90.1*	-40.4
COc1cc(OC)nc(Oc2ccccc2C(=O)N(C)OC)n1	-1.6	·
c1ccc(OCCNc2nc(Nc3ccncc3)nc3nc[nH]c23)cc1	56.7*	2.0
c1cncc(Nc2nc(Nc3ccc(N4CCOCC4)cc3)c3ncn(-c4ccsc4)c3n2)c1	48.9*	28.6
CCN(CC)C(=O)C1CCCN(c2nc(NC3CC3)c3ncn(CCN4CCCC4=O)c3n2)C1 (stereo not drawn)	7.5	-6.0
COc1ccc(CCNc2nc(Nc3ccc(-n4ccnc4)cc3)nc3nc[nH]c23)cc1	26.8	-16.9
Clc1ccc(CNc2cc(-c3cccnc3)nc(-c3ccncc3)n2)cc1	-5.1	·
CN(C)c1ccc(C(=C2C=CC(=[N+](C)C)C=C2)c2ccc(N(C)C)cc2)cc1	79.8*	·
N#Cc1ccc(Nc2ncc(Cl)c(Nc3ccccc3C(N)=O)n2)cc1	46.2*	-8.5
COc1ccc(C(=O)Nc2cccc(C)c2N2CCC3(CC2)OCCO3)o1	-2.7	-1.9
CN1CCC(Oc2ccc(C(=O)Nc3ccc4[nH]ncc4c3)cn2)CC1	-0.8	1.5
N#Cc1cc(-c2ccnc(Nc3ccc(CN4CCCCC4)cc3)n2)cc(N2CCOCC2)c1	70.9*	15.8
FC(F)(F)c1ccc(Cn2cnc3c(NCCN4CCOCC4)nc(N4CCN(Cc5ccc6c(c5)OCO6)CC4)nc32)cc1	-42.1	6.5
FC(F)(F)c1nc2c(Nc3ccnc(Nc4ccc(N5CCOCC5)cc4)c3)cccc2[nH]1	-9.1	3.8
CNC(=O)c1ccccc1Nc1cc(Nc2ccc(N3CCSCC3)cc2OC)ncc1C#N	85.9*	33.4
